Experimental data: the supplement of paper PMC10681739

Experiments:
ETS1 [1] = target: T1, ETS1 (UniProt P14921); experiment: ETS1 binding intensity (PBM fluorescence), ETS1 alone (arbitrary fluorescence units); higher = stronger binding; conditions: ETS1 concentration 1 nM; RUNX1 concentration 0 nM
T1 sequence: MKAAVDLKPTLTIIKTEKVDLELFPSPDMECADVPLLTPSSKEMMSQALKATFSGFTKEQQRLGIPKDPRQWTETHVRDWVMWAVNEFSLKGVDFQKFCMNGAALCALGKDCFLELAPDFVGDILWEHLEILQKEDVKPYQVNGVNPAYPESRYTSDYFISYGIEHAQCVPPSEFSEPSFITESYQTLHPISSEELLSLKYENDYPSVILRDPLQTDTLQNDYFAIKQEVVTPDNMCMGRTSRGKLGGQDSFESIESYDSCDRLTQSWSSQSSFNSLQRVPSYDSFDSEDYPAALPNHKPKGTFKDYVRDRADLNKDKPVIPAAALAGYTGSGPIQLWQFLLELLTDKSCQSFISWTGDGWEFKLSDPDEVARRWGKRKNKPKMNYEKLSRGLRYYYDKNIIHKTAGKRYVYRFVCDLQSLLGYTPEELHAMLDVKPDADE

RUNX1 [2] = target: RUNX1 (UniProt Q01196); experiment: RUNX1 binding intensity (PBM fluorescence), RUNX1 alone (arbitrary fluorescence units); higher = stronger binding; conditions: RUNX1 concentration 2 nM; ETS1 concentration 0 nM
Chain of RUNX1 (Q01196 whole entry): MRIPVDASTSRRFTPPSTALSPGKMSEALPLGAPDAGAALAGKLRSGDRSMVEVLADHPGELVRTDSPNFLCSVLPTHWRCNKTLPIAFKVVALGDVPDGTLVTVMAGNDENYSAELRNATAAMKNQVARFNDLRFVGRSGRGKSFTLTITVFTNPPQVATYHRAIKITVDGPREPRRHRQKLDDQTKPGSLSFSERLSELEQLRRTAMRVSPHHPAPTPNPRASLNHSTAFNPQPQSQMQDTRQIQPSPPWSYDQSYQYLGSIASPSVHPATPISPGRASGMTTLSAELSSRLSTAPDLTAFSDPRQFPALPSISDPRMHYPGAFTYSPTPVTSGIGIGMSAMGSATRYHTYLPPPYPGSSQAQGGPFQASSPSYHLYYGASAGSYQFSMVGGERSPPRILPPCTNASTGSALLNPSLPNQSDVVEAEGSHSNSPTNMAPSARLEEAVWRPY
Method: (§1)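 Cooperative gcPBM on 36-bp genomic probes with neighbouring ETS1 and RUNX1 sites. Recombinant human RUNX1 (2 nM) was incubated alone or with ETS1 (25 nM) and detected with anti-RUNX1 antibody plus Alexa488 secondary. Values are medians over 4 replicate spots; the RUNX1+ETS1 data were normalised to the RUNX1-only data. The probes sit in constant array flanks that are not printed.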

ETS1 [3] = target: T1, ETS1; experiment: ETS1 binding intensity (PBM fluorescence) in presence of RUNX1, normalised to ETS1-only experiment (arbitrary fluorescence units); higher = stronger binding; conditions: ETS1 concentration 1 nM; RUNX1 concentration 25 nM
RUNX1 [4] = target: RUNX1 (UniProt Q01196); experiment: RUNX1 binding intensity (PBM fluorescence) in presence of ETS1, normalised to RUNX1-only experiment (arbitrary fluorescence units); higher = stronger binding; conditions: RUNX1 concentration 2 nM; ETS1 concentration 25 nM
Method: as §1
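Throughout, for RUNX1 binding intensity (PBM fluorescence) in presence of ETS1, normalised to RUNX1-only experiment: Full-length recombinant human ETS1 or RUNX1 bound to double-stranded 36-bp genomic probes on microarrays, detected by protein-specific primary antibody and Alexa488 secondary, spot fluorescence as median of four replicate spots.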
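Throughout, for RUNX1 binding intensity (PBM fluorescence), RUNX1 alone: Full-length recombinant human RUNX1 bound to double-stranded 36-bp genomic probes on a high-density microarray, scored as Alexa488 fluorescence per spot via anti-RUNX1 antibody, median of four replicate spots.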

Sequence	ETS1 binding intensity (ETS1 [1])	RUNX1 binding intensity (RUNX1 [2])	ETS1 binding intensity (ETS1 [3])	RUNX1 binding intensity (RUNX1 [4])
TGAAGCCATGGTTTCCTGTCTGCGGCTCAGATCAAG	1020	717	1600	1490
GAAAACACAGGAAGCCGTCCGCGCAACCGCGTTGCA	1520	840	2160	1150
TACATAGGCGGAAGTGGCCTGCGGGCGCCGGAGTTG	3980	714	9480	1710
TTGCTTTATCACTTCCTGTTTGAGGTTTATATCCAT	5630	1590	9450	3160
GCAGGGGCCCATTTCCTGCCACAAGCCCACACAGGA	1390	749	1280	1750
TGCGCCGGGAGGAAGGGCTCCAAAACCACAGGGCGG	411	900	1400	927
GCGGAGCGAGCGGCCGGATGCGGTCACCATAGAGAC	4210	917	25200	8090
GGCCCTTCTGGGGCAGGATGTGGTGCCTGCCAAAGG	4650	707	6110	891
AGAGTCTTTTTTCCTGAGCGTTTGCGGTTTTGACTT	430	10500	1690	19500
GTCTTCCTTCCTGAGAATCTTAACCACCAGCTTGCC	434	1350	483	2050
GGGACGGGGAGGGCAGGATGTGGTCGCTCTTCCCTC	3320	822	9330	1750
GAGCAAACGGAGGCAGGAAGTGGTTATGTAACTTCA	7030	810	12400	2170
CAGCAGAGGCGCGGATGTGGTTAAACGAGTGCCGTC	775	876	6770	3670
AGTGTCCGCCGCTTCCTGGTTGCGGGTCAGCGCCCA	629	824	704	2690
GGCACTTCCGGTCCTGACCTGAAGCGGTAACCGTCA	8390	719	8600	1820
TGCTTCTGAGGAAGTGATCTGTGGTCAAAGAAAGAA	747	891	2040	1180
CCTCGGTTCGGAAACGGCGAAAGCAAACCGCAAGGA	478	2260	3890	3120
ACAAGGACTTCCGCCTCCCTGCGGTCCCTCCCCTAC	965	1110	1380	2720
GACTGGTTTCCTGGTTTTGATGTGGTTTAGAGAAAA	504	1080	630	2170
CCTGGTCCGGAAGCGCTGTCCCCGCCTCCCGCATAG	1950	822	2430	1430
GTGCTGAGCAGCTTCCCGTCTGCGGTGAAGACAGCC	396	1150	1040	1930

Sequence	ETS1 binding intensity (ETS1 [1])	RUNX1 binding intensity (RUNX1 [2])	ETS1 binding intensity (ETS1 [3])	RUNX1 binding intensity (RUNX1 [4])
GCCCTGACCCACATCCTGCCGCAGCCTGCTTGTCCT	979	1520	1350	7030
CTGCCGCTGCCTTCCGCCCCCACACACGCACACCAC	686	1240	741	1640
ACAAAGAAACCTACATCCTAAGCCACAGAATACAGC	545	930	523	881
TAGCCGTACGGAAATGTTTGTGGTTCTCTGCATCTA	647	912	1010	1230
CGGGCGAGCGCAGGATGCGGTTGTCGAACGCGCGGC	764	762	1050	1100
TCGGCGGATATGAAAAAAAGTCCGTGGTCACGTGCA	475	730	582	877
CTCCTGTTCCGGCTCAAAGGGAAACCGCTGCTTTTC	605	1210	907	1460
CTCCTTCCTGATCGGGCAGGAACTAACCACAGGAGG	1060	825	2480	1130
GCCCGCCCCGGAAGTGCAAACTGTGTGGTCTGGCAG	3980	867	7090	1330
AGGCGGCAGGAAATGACCCCATCCCGCAGCCTGGGC	2480	806	5190	2040
CGTTTCCTGTCTGGGACTGCGCCCACGCGGTCACGT	725	966	922	2450
GCCAGGAGGACTTCCGGGTGGGTGTGGTATCTGCGA	1320	780	2540	2300
AGGTTCTCCAGAGGAGGAAGTGGTTTGCTGCAGGCT	2450	755	4400	971
CGAGCTCGGTGTTCCGCTTTTTGTGGGCCGGGTGGG	467	1080	478	903
AGGAGTGTCACTTCCTCTTTCCTCACCACAGCCTCC	1100	1040	1440	1890
TAAGTGCAGGAAACGGCTGTGTGGGTGTCAGTGATT	1350	689	1310	906
ATGGCGAAGCAGGATGCCCTCAACCCACATACGGCA	638	1010	927	1000
TGGGCAAGATATCCTGGAAGTGGTTAAAAAAAATTA	687	739	1050	1060
TTCTTCACTTCCTTCTCTCCGTGGTTTCGCCATTAG	513	2260	436	3130
GCAGAACCAGAAACAGGATGTGGGTTCCCCTTTAAG	7390	826	18900	4550
